Source: ChEMBL document CHEMBL4513216, “Probing the Open Global Health Chemical Diversity Library for Multistage-Active Starting Points for Next-Generation Antimalarials” (ACS Infect Dis, 2020)
The campaign covered roughly 69,000 compounds. About 8,600 (12%) showed an effect of 50% or more. Shown is part of a subset that was picked to be rich in strong results.

tested on: Plasmodium berghei; experiment: Screen against P. berghei liver stage (PbLuc), transformed with Luciferase, at 10uM; assay type: functional, HepG2; conditions: tested at 10 uM

SMILES	INHIBITION [%]
CCOC(=O)CN(C)C1CCc2ccccc21 (centres undefined)	34.7
CCc1cn[nH]c1C1CCN(c2cc(C)c3ccc(OC)cc3n2)CC1	71.1
CCC(CC)c1cc(CNC(=O)N2CCCC(N(C)C)C2)on1 (centres undefined)	-34
CNc1cc(-c2ccc(COCCN)cc2)c2cc[nH]c2n1	-8
CC(C)Cc1noc(CN2CCN(C(=O)c3cccs3)CC2)n1	0.891
Cc1c(C(=O)NC2CCCOC2)nnn1-c1ccc(Cl)cc1F (centres undefined)	55.5
CC(NCc1ccc(OCc2nccn2C)cc1)c1cccnc1 (centres undefined)	-63.6
CCOc1c(Br)cc(/C=C/c2ncc(C(=O)O)s2)cc1OC	-39.3
CC1(C)Oc2ccc(S(=O)(=O)NCCCn3ccnc3)cc2NC1=O	17.4
Cc1ccc(C(=O)N2CCCN(Cc3cscn3)CC2)o1	7.67
O=C(c1cocn1)N1C[C@H]2CCC[C@@]2(COCc2cccnc2)C1	9.63
c1ccc(CCN2CCN(c3ccc4nncn4n3)CC2)nc1	20.1
Cc1nn(-c2ccccc2)cc1C(=O)N1CCCC(n2ccnc2)C1 (centres undefined)	-3.2
COc1ccc(S(=O)(=O)NCc2cccnc2N(C)C)cc1F	58.2
COc1cccc(CN2CCCCCC2c2cccc(F)c2)c1O (centres undefined)	-0.29
C[C@@H]1CN(C2CCN(c3ccccc3F)CC2)C[C@]1(C)O	47.9
Cc1cccc(NCc2nc(C)ccc2O)c1	24.8
CN1C[C@@H]2CN(C(=O)NCc3cccc(F)c3)CCC[C@]2(C(=O)O)C1	-10.5
CC1CCN(C)c2ccccc2N1C(=O)c1ccc(=O)n(C)c1 (centres undefined)	-3.12
CN(Cc1ccc(F)cc1)C(=O)CN1CCOC(Cn2cccn2)C1 (centres undefined)	-4.16
O=S(=O)(Nc1ccc(Oc2ccc3c(c2)OCO3)cc1)N1CCCCC1	52.7
CCOCC(O)CN1CCN(C(=O)c2cccc(CC#N)c2)CC1 (centres undefined)	9.54
COCC(=O)N1CCC2(CC1)CC(=O)N(Cc1ccc(Cl)cc1)C2	14
Cc1ccc(C(CC(=O)O)NC(=O)CCc2cccs2)cc1 (centres undefined)	31
COc1ccc(C(=O)NCCCNc2ncccn2)c(OC)c1	30.8
O=c1[nH]c2cn(-c3ccccc3)c(=O)n2[nH]1	14.2
CCCc1cc(CNC2CCN(c3nc(C)cc(C)n3)CC2)on1	35.2

SMILES	INHIBITION [%]
CN1CCCC(c2cccc(-c3cccc(F)c3)n2)C1 (centres undefined)	36
CC1CN(C)CCN1C(=O)c1ccc(-n2cnnc2)cc1 (centres undefined)	66.1
CCC(C(=O)NC(C)(C)C)n1ccc2ncccc2c1=O (centres undefined)	20.9
CC(C)N(C)S(=O)(=O)NCc1cccnc1N(C)C	55
COc1ccc(N2CCN(C(=O)COc3nccc(C)n3)CC2)cc1	36.8
CCn1c(CC2CCN(S(=O)(=O)c3cccs3)CC2)nn(C)c1=O	41.5
CCN(c1ccsc1C(=O)N1CCSCC1)S(=O)(=O)c1ccccc1	-27.5
c1ccc(Cn2cccn2)c(CNCC2CNc3ccnn3C2)c1 (centres undefined)	45.8
O=C([C@H]1CN(Cc2cccnc2)C[C@H]2OCC[C@@H]12)N1CCCO1	26.5
N#Cc1ccc2c(c1)CN(C(=O)c1nc[nH]n1)C2c1cnco1 (centres undefined)	64.5
C=C(C)CNCC1(O)CCCN(Cc2ccc(F)c(F)c2)C1=O (centres undefined)	41.7
CNc1nc2cn(CCc3ccc(F)cc3)c(=O)c-2c[nH]1	45.8
CS(=O)(=O)N1CCN(c2ccnc(N3CCCCC3)n2)CC1	58.5
Cc1cc(C(=O)N2CCN(C(=O)CCC3CCCCC3)CC2)n(C)n1	56.5
O=C(NCCc1ccccn1)C1(n2cnnn2)CCCCC1	46.4
Cc1cc(C)c(CNC(=O)NCC2COc3ccccc3C2)c(=O)[nH]1 (centres undefined)	17.5
CCn1cnnc1CNC(=O)NC(c1cccs1)C1CCCC1 (centres undefined)	-9.76
Cc1ccc(NC(=O)C2CSCN2C(=O)c2cnsn2)c(C)c1 (centres undefined)	-50.6
Clc1ccccc1C1CN(CCc2ccncc2)CCO1 (centres undefined)	29.1
COc1cccc(CCC2CCCN(C(=O)c3n[nH]c4c3CCC4)C2)c1 (centres undefined)	81.8
Cc1nc(NCC2CC2)nc2c1COCC21CCN(C(=O)C(C)(C)C)C1 (centres undefined)	49.7
O=C(NCCN1CCOCC1)C(OC1CCCC1)c1ccccc1 (centres undefined)	69.5
CCCc1nc(C)c(C(=O)NCCNc2ncccn2)s1	19.6
COCC(=O)N1CC[C@H]2O[C@@H](C)C[C@H]2C1	-1.55
CCC(=O)NS(=O)(=O)c1cccnc1Nc1cccc(Cl)c1Cl	42.6
CN(C)C[C@@H]1CN(C(=O)CCC2CCCC2)C[C@@H]1CO	28.2
OCc1ccccc1CNCC1CNc2ccnn2C1 (centres undefined)	-17
